PubChem BioAssay AID720697 (Broad Institute, 2013)
Results with a measured potency or affinity are listed apart. Results filed as inconclusive are left out. A number with no mark means an inactive call. Active and inactive are the calls of the source.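 Rule for the calls: active = signal loss with fitted half-maximal concentration at or below twice the top valid tested dose in every test run; inconclusive = runs disagree, flat 30 to 70% signal loss, or poor fit; inactive = all runs flat, opposite direction, or potency beyond limit.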

experiment: general mammalian cell viability loss – inhibitor set, cherry-pick, set 2, cytotoxicity control for miR-122 modulator project, dose response (AID 720697); details: HEK293T viability, CellTiter-Glo luminescence, 48 h; series mostly up to 26 µM;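 note: 0% = median of neutral control wells and -100% = MG132 positive control wells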

Compound	outcome	activity change, negative = cytotoxicity
COc1ccc(CNC(=O)C[C@H]2CC[C@H]3[C@H](COc4ccc(NC(=O)C(C)C)cc4C(=O)N3C)O2)cc1	inactive	–
OC(c1cc(C(F)(F)F)nc2c(Cl)cc(Cl)cc12)C1CCCCN1 (centres undefined)	inactive	–
Cc1ccc(C(=O)n2nc(-c3ccccc3)nc2NCc2ccco2)cc1	inactive	–
CCCC(NS(=O)(=O)c1ccc(Br)cc1)C(=O)O (centres undefined)	inactive	–
O=C(CN1CCOCC1)NC[C@@H]1N[C@@H](CO)[C@@H]1c1ccc(-c2ccccc2)cc1	inactive	–
CNC(=O)C[C@H]1CC[C@@H]2[C@H](COc3ccc(NC(=O)NC(C)C)cc3C(=O)N2C)O1	inactive	–
CCCNC(=O)C[C@@H]1CC[C@@H]2[C@@H](COc3ccc(NS(=O)(=O)c4ccccc4C)cc3C(=O)N2C)O1	inactive	–
COc1ccc(S(=O)(=O)N(C)C[C@@H]2Oc3cc(-c4cccc(F)c4)ccc3S(=O)(=O)N([C@@H](C)CO)C[C@H]2C)cc1	inactive	–
Cc1nn(C)cc1NC(=O)C[C@@H]1CC[C@@H]2[C@H](COc3ccc(NC(=O)Nc4cccc(Cl)c4)cc3C(=O)N2C)O1	inactive	–
COc1ccc(-c2c(C)nn3c(N)c(-c4ccccc4)cnc23)cc1OC	inactive	–
COCC(=O)Nc1ccc2c(c1)C(=O)N(C)[C@@H]1CC[C@@H](CC(=O)NC3CCCC3)O[C@H]1CO2	inactive	–
CCN(C[C@@H]1N[C@@H](CO)[C@H]1c1ccc(-c2cccc(F)c2)cc1)C(=O)CN(C)C	inactive	–
CCNC(=O)C[C@@H]1CC[C@H]2[C@@H](COc3ccc(NC(=O)c4ccc(C(F)(F)F)cc4)cc3C(=O)N2C)O1	inactive	–
C[C@@H]1CN([C@H](C)CO)S(=O)(=O)c2ccc(C3=CCCC3)cc2O[C@@H]1CN(C)C(=O)c1cnccn1	inactive	–
COc1ccc(-c2nc(NC(=O)CSc3nnc(C)s3)ns2)cc1	inactive	–
Cc1ccc(-c2noc(CCC(=O)Nc3ccccc3C)n2)cc1	inactive	–
CCC(=O)N1[C@H](CO)[C@@H](c2ccccc2)[C@@H]1CN(CC)C(=O)c1cccc(F)c1	inactive	–
COc1ccc(-c2ccc(C#N)c(OC(=O)c3c(Cl)cccc3Cl)n2)cc1	–	-5.32% [at 6 µM]
CN1C(=O)c2cc(NS(=O)(=O)c3ccc(Cl)cc3)ccc2OC[C@H]2O[C@H](CC(=O)N3CCc4ccccc4C3)CC[C@@H]21	inactive	–
CCNC(=O)C[C@@H]1CC[C@H]2[C@@H](COc3ccc(NC(=O)Nc4ccc(F)cc4)cc3C(=O)N2C)O1	inactive	–

Compound	outcome	activity change, negative = cytotoxicity
COCC(=O)N(C[C@@H]1N[C@H](CO)[C@H]1c1ccc(-c2cccnc2)cc1)C(C)C	inactive	–
CCC(=O)N1[C@H](CO)[C@H](c2ccccc2)[C@@H]1CN(CC)C(=O)c1ccccc1	inactive	–
C[C@@H]1CN([C@H](C)CO)C(=O)c2cc(-c3cncnc3)cnc2O[C@H]1CN(C)Cc1ccc(Oc2ccccc2)cc1	inactive	–
CCS(=O)(=O)Nc1ccc2c(c1)C(=O)N(C)C[C@@H](OC)[C@H](C)CN(CC1CCCC1)[C@H](C)CO2	inactive	–
CN(C[C@H]1[C@H](c2ccccc2)[C@@H](CO)N1CC1CC1)C(=O)c1cccc(F)c1	inactive	–
COCC(=O)N(C[C@@H]1N[C@H](CO)[C@H]1c1ccc(C2=CCCC2)cc1)C(C)C	inactive	–
Cc1ccc(-n2ncc(C(=O)Nc3cc(Cl)ccc3C)c2C2CCNCC2)cc1C	inactive	–
CCC(=O)N1[C@H](CN(CC)C(=O)c2ccccc2)[C@@H](c2ccccc2)[C@@H]1CO	inactive	–
CNC(=O)C[C@H]1CC[C@H]2[C@@H](COc3ccc(NC(=O)C(C)C)cc3C(=O)N2C)O1	inactive	–
CCN(C[C@H]1N[C@@H](CO)[C@@H]1c1ccc(C2=CCCC2)cc1)C(=O)c1ccncc1	inactive	–
CO[C@@H]1CN(C)C(=O)c2ccc(NC(=O)c3nc4ccccc4s3)cc2OC[C@H](C)N(Cc2cccnc2)C[C@H]1C	inactive	–
CCCNC(=O)N1[C@H](CO)[C@H](c2ccc(-c3ccccc3)cc2)[C@@H]1CNC(C)=O	inactive	–
COc1ccc(S(=O)(=O)Nc2ccc3c(c2)CC(=O)N([C@@H](C)CO)C[C@@H](C)[C@H](CN(C)Cc2ccc(-c4ccccc4)cc2)O3)cc1	inactive	–
CN(C)CCCNC(=O)C[C@H]1CC[C@H]2[C@H](COc3ccc(NC(=O)c4cccc(F)c4)cc3C(=O)N2C)O1	inactive	–
C/C=C/c1ccc([C@H]2[C@@H](CO)N[C@@H]2CN(CC(C)C)C(=O)c2ccccn2)cc1	inactive	–
C/C=C/c1ccc([C@H]2[C@@H](CO)N(C(=O)COC)[C@H]2CNC(=O)CC)cc1	inactive	–
CCCCC(=O)OCC(=O)c1[nH]c(C)c(C(=O)OCC)c1C	inactive	–
CNC(=O)C[C@H]1CC[C@@H]2[C@H](COc3ccc(NS(=O)(=O)c4ccc(F)cc4)cc3C(=O)N2C)O1	inactive	–
COCC(=O)Nc1ccc2c(c1)C(=O)N(C)[C@H]1CC[C@@H](CC(=O)NC3CCCC3)O[C@H]1CO2	inactive	–
